Measurements from PubChem BioAssay (NCI).
Compounds without any hit were thinned out: in the full panel of roughly 79,000, 15% have a hit. Rule as the data show it: active = growth inhibition above about 70%; inactive = the rest.

Key:
[1] = NCI Yeast Anticancer Drug Screen. Data for the rad50 strain (AID 155);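 also: 0% = growth of vehicle-only cultures of the same strain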; conditions: S. cerevisiae rad50 strain growth inhibition; at 50.0 µM; stronger effect = higher value
Summary of the method: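 Vehicle-treated cultures provide the reference for the growth inhibition reported for compound-exposed, repair-deficient yeast.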

[2] = NCI Yeast Anticancer Drug Screen. Data for the mec2-1 strain (AID 157); conditions: S. cerevisiae mec2-1 strain, at 50.0 µM, stronger effect = higher value
Summary of the method: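 Each compound was tested on mec2-1 yeast, a strain altered in DNA damage repair or cell cycle control. Growth inhibition is reported relative to vehicle.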

[3] = NCI Yeast Anticancer Drug Screen. Data for the sgs1 mgt1 strain (AID 161);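 also: 0% = growth of cultures given vehicle only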; conditions: S. cerevisiae sgs1 mgt1 strain, at 50.0 µM, stronger effect = higher value
Summary of the method: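 Test agents were incubated with a DNA-repair-mutant yeast strain. Growth was then read and compared against vehicle-treated controls.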

[4] = NCI Yeast Anticancer Drug Screen. Data for the cln2 rad14 strain (AID 165);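 also: 0% = growth equal to vehicle treated cultures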; conditions: S. cerevisiae cln2 rad14 strain, at 50.0 µM, stronger effect = higher value
Summary of the method: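 Test compounds were added to cln2 rad14 yeast cultures; inhibition of growth was then determined by comparison with vehicle treatment.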

[5] = NCI Yeast Anticancer Drug Screen. Data for the bub3 strain (AID 167); conditions: S. cerevisiae bub3 mutant strain, at 50.0 µM, stronger effect = higher value
Summary of the method: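 Mutant yeast screening strain plus compound; vehicle-treated cultures serve as the 0% inhibition reference.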

[6] = NCI Yeast Anticancer Drug Screen. Data for the mlh1 rad18 strain (AID 175); conditions: S. cerevisiae mlh1 rad18 strain growth inhibition; at 50.0 µM; stronger effect = higher value
Summary of the method: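 Inhibition values reflect reduced growth of mutant yeast versus vehicle-treated controls following compound exposure; the mutations affect DNA damage repair.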

Measured: growth inhibition

COc1cc2c(c(Cl)c1OC)CCN(C)CC2c1ccccc1 (stereo unspecified)
inactive: [1] -5.25% | [2] -15.3% | [3] -13.9% | [4] -9.5% | [5] -1.45% | [6] 1.85%

COC(=O)Cc1ccccn1
inactive: [1] 0.4% | [2] -18.9% | [3] 1.4% | [4] 14.5% | [5] -21.5% | [6] 22.4%

Cc1ccc(NC(=O)CCC(=O)C2CC(=O)CCC2=O)cc1C (stereo unspecified)
inactive: [1] -22.6% | [2] -14.8% | [3] -0.7% | [4] 5.75% | [5] 6.4% | [6] -9.9%

O=C(NC1CCCCC1)NC12CC3CC(CC(F)(C3)C1)C2
inactive: [1] -9.9% | [2] -12.8% | [3] -7.55% | [4] 5.65% | [5] -12.1% | [6] 6.7%

NC(=O)C12CC3CC(CC(Br)(C3)C1)C2
inactive: [1] -7.9% | [2] -6.85% | [3] -8.25% | [4] 16.2% | [5] 2.5% | [6] -7.1%

CC12CCC(=O)[C@@]1(C)CCCC2O (stereo partly specified)
inactive: [1] -34.2% | [2] -34.4% | [3] -12.8% | [4] -34.6% | [5] -26.8% | [6] -32.2%

O=C(O)CCC1CCc2cccc(O)c2C1=O (stereo unspecified)
inactive: [1] 8.4% | [2] 3.3% | [3] 2.25% | [4] 15.6% | [5] 6.5% | [6] -3.45%

Cc1c(C(=O)CC(=O)C(=O)Nc2cc(Cl)ccc2Cl)[n+](=O)c2ccccc2n1[O-]
inactive: [1] -7.35% | [2] 1.9% | [3] -40.2% | [4] 16.2% | [5] 1.1% | [6] 1.65%

COc1ccc(C2ON(c3ccccc3)CC=C2C)cc1 (stereo unspecified)
inactive: [1] 36% | [2] -3.2% | [3] 5.55% | [4] 13.1% | [5] 19.4% | [6] 13.1%

COC(=O)C1CCc2ccccc2C1=O (stereo unspecified)
inactive: [1] -12.6% | [2] -13.7% | [3] 1.95% | [4] 6.4% | [5] 2.7% | [6] 12.2%

CC(=O)Nc1cccnc1
inactive: [1] -18.1% | [2] -3.85% | [3] 4.85% | [4] -21.1% | [5] -19.9% | [6] -2.45%

CCOC(=O)C(CCN(C)C)(CCN(C)C)c1ccccc1
inactive: [1] -6.3% | [2] -2.75% | [3] 21.6% | [4] -30.2% | [5] -13% | [6] -2.75%

O=C(c1ccc(F)cc1)C1CC1
inactive: [1] 3.7% | [2] -17.8% | [3] 19% | [4] 9.3% | [5] -0.95% | [6] 2.25%

COc1ccc(-c2cc(C(=O)O)c3cccc(C)c3n2)cc1
inactive: [1] 35.6% | [2] -1.7% | [3] 35% | [4] 36.1% | [5] 23.8% | [6] 47.1%

CC12C=CC(=O)C=C1CCC1C3CC(F)C(O)(C(=O)CO)C3(C)CC(O)C12F (stereo unspecified)
inactive: [1] -6.35% | [2] 2.25% | [3] 3.25% | [4] 25.2% | [5] 14.8% | [6] 3.3%

CC(C)(O)c1cccc(I)c1
inactive: [1] 7.7% | [2] -58.9% | [3] -21.1% | [4] -144% | [5] -39.8% | [6] 1.55%

COc1cc(O)c(C(C)c2ccccc2)cc1N=O (stereo unspecified)
inactive: [1] -9.45% | [2] -11.6% | [3] -4.4% | [4] 4.15% | [5] 11.8% | [6] -6.15%

C=C(C)c1nc(C#N)c(N)o1
inactive: [1] 33% | [2] 5.6% | [3] -13.4% | [4] 4.5% | [5] -37.8% | [6] -33.4%

O=C1c2cccc(S)c2C(=O)c2cccc(S)c21
inactive: [1] -21.5% | [2] -11.3% | [3] -9.75% | [4] 4.7% | [5] 5.35% | [6] -15.5%

CN(C)CC1C2CCC(C2)C1O (stereo unspecified)
inactive: [1] 2.2% | [2] -20.6% | [3] -7.7% | [4] 8% | [5] -11.7% | [6] 4.4%

CC1=NN(C)C(=O)C1
inactive: [1] 1.45% | [2] 3.3% | [3] 1.9% | [4] -0.4% | [5] -3.05% | [6] 9.25%
